We go through nine sequences from PMC11006913.

Residue numbers refer to the chain shown, from its start.

Common to all, as to assay: PBM; 200 nM protein, PBS
Holding throughout (conditions): dsDNA, one strand shown

The target in assay [1] is SHOX (Homo sapiens, UniProt O15266 103-189).
In assay [2] the target is MSX2 (Homo sapiens, UniProt P35548 130-214, R199I).
Assay [3] concerns the target SHOX (Homo sapiens, UniProt O15266 103-189, R173C).
Assay [4] concerns the target MSX2 (Homo sapiens, UniProt P35548 130-214).
The target of assay [5] is MSX2 (Homo sapiens, UniProt P35548 130-214, F161Y).
Assay [6] has as its target T1, PAX4 (Homo sapiens, UniProt O43316 9-242, R200K).
T1 sequence: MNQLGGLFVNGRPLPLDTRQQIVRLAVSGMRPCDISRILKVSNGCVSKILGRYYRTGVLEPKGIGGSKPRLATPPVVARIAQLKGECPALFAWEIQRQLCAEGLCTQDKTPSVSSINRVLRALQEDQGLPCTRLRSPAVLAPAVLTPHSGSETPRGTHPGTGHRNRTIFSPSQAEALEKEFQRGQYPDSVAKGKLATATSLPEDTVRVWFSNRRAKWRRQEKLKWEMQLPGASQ

In assay [7] the target is T2, PAX4 (Homo sapiens, UniProt O43316 9-242).
T2 sequence: T1 sequence with K192R

In assay [8] the target is T3, PAX4 (Homo sapiens, UniProt O43316 9-242, R200Q).
T3 sequence: T1 sequence with K192Q

In assay [9] the target is PITX2 (Homo sapiens, UniProt Q99697 72-157).
The target of assay [10] is T4, PAX4 (Homo sapiens, UniProt O43316 9-242, F177V).
T4 sequence: T1 sequence with F169V, K192R

Assay [11] deals with T5, PAX4 (Homo sapiens, UniProt O43316 9-242, F177Y).
T5 sequence: T1 sequence with F169Y, K192R

For assay [12], the target named is T6, PAX4 (Homo sapiens, UniProt O43316 9-242, R227W).
T6 sequence: T1 sequence with K192R, R219W

Assay [13] deals with HOXB9 (Homo sapiens, UniProt P17482 171-250).
In assay [14] the target is HOXB9 (Homo sapiens, UniProt P17482 171-250, R186Q).
Assay [15] concerns the target ALX3 (Homo sapiens, UniProt O95076 139-225, N203Q).
The target of assay [16] is ALX3 (Homo sapiens, UniProt O95076 139-225).
Assay [17] concerns the target ALX3 (Homo sapiens, UniProt O95076 139-225, L168Q).
Assay [18] concerns the target ALX3 (Homo sapiens, UniProt O95076 139-225, L168V).
Assay [19] addresses ALX3 (Homo sapiens, UniProt O95076 139-225, N203S).
Assay [20] has as its target ALX4 (Homo sapiens, UniProt Q9H161 200-286).
In assay [21] the target is ALX4 (Homo sapiens, UniProt Q9H161 200-286, Q225E).
Assay [22] addresses ALX1 (Homo sapiens, UniProt Q15699 118-204, L144V).
For assay [23], the target named is ALX1 (Homo sapiens, UniProt Q15699 118-204, L144R).
Assay [24] addresses ALX1 (Homo sapiens, UniProt Q15699 118-204).
In assay [25] the target is VAX1 (Homo sapiens, UniProt Q5SQQ9 86-172).
For assay [26], the target named is VAX1 (Homo sapiens, UniProt Q5SQQ9 86-172, T142I).
In assay [27] the target is VAX1 (Homo sapiens, UniProt Q5SQQ9 86-172, K157R).
VAX1 (Homo sapiens, UniProt Q5SQQ9 86-172, K157R), sequence (Q5SQQ9 86-172 K157R): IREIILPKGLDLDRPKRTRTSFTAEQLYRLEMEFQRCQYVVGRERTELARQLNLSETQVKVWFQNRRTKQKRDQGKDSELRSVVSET

SHOX (Homo sapiens, UniProt O15266 103-189), sequence (O15266 103-189): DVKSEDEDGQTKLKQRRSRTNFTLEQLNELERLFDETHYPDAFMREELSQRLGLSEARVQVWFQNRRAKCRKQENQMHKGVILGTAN
SHOX (Homo sapiens, UniProt O15266 103-189, R173C), sequence (O15266 103-189 R173C): as the sequence (O15266 103-189) above, with R71C counted along it
ALX4 (Homo sapiens, UniProt Q9H161 200-286, Q225E), sequence (Q9H161 200-286 Q225E): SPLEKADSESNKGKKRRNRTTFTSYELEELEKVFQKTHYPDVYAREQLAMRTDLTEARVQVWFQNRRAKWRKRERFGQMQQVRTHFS
ALX4 (Homo sapiens, UniProt Q9H161 200-286), sequence (Q9H161 200-286): as the sequence (Q9H161 200-286 Q225E) above, with E26Q counted along it
ALX1 (Homo sapiens, UniProt Q15699 118-204, L144R), sequence (Q15699 118-204 L144R): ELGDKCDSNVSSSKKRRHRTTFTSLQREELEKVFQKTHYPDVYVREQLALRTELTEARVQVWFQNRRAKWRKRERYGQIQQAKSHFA
ALX1 (Homo sapiens, UniProt Q15699 118-204, L144V), sequence (Q15699 118-204 L144V): as the sequence (Q15699 118-204 L144R) above, with R27V counted along it
MSX2 (Homo sapiens, UniProt P35548 130-214), sequence (P35548 130-214): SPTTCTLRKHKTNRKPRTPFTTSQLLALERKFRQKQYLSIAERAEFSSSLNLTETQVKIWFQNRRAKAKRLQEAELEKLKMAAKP
MSX2 (Homo sapiens, UniProt P35548 130-214, R199I), sequence (P35548 130-214 R199I): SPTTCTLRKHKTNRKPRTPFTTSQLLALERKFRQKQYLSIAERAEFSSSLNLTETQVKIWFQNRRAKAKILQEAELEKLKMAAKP
MSX2 (Homo sapiens, UniProt P35548 130-214, F161Y), sequence (P35548 130-214 F161Y): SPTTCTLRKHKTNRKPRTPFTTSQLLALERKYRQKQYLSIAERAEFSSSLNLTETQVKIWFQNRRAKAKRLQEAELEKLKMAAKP
ALX1 (Homo sapiens, UniProt Q15699 118-204), sequence (Q15699 118-204): as the sequence (Q15699 118-204 L144R) above, with R27L counted along it
HOXB9 (Homo sapiens, UniProt P17482 171-250), sequence (P17482 171-250): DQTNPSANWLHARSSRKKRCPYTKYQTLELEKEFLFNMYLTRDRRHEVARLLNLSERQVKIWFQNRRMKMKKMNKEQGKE
HOXB9 (Homo sapiens, UniProt P17482 171-250, R186Q), sequence (P17482 171-250 R186Q): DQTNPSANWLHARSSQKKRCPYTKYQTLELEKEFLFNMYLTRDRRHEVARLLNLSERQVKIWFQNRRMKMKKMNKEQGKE
ALX3 (Homo sapiens, UniProt O95076 139-225, N203S), sequence (O95076 139-225 N203S): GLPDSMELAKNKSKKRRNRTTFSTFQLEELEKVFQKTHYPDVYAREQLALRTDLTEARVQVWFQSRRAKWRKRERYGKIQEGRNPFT
VAX1 (Homo sapiens, UniProt Q5SQQ9 86-172), sequence (Q5SQQ9 86-172): as the sequence (Q5SQQ9 86-172 K157R) above, with R72K counted along it
ALX3 (Homo sapiens, UniProt O95076 139-225), sequence (O95076 139-225): as the sequence (O95076 139-225 N203S) above, with S65N counted along it
ALX3 (Homo sapiens, UniProt O95076 139-225, L168Q), sequence (O95076 139-225 L168Q): as the sequence (O95076 139-225 N203S) above, with L30Q, S65N counted along it
VAX1 (Homo sapiens, UniProt Q5SQQ9 86-172, T142I), sequence (Q5SQQ9 86-172 T142I): as the sequence (Q5SQQ9 86-172 K157R) above, with T57I, R72K counted along it
ALX3 (Homo sapiens, UniProt O95076 139-225, N203Q), sequence (O95076 139-225 N203Q): as the sequence (O95076 139-225 N203S) above, with S65Q counted along it
ALX3 (Homo sapiens, UniProt O95076 139-225, L168V), sequence (O95076 139-225 L168V): as the sequence (O95076 139-225 N203S) above, with L30V, S65N counted along it

For the sequence ACCGGCTG, the binding signal in assay [1] was 7.1 upbm affinity estimate (log intensity, higher = more binding, comparable within an allelic series); in assay [2] it was 9.47 upbm affinity estimate (log intensity, higher = more binding, comparable within an allelic series); in [3] it was 7.13 upbm affinity estimate (log intensity, higher = more binding, comparable within an allelic series); in assay [4], 9.51 upbm affinity estimate (log intensity, higher = more binding, comparable within an allelic series); in [5], 9.53 upbm affinity estimate (log intensity, higher = more binding, comparable within an allelic series).
In the case of CAGCGCAG, the binding signal is 7.11 upbm affinity estimate (log intensity, higher = more binding, comparable within an allelic series) in [1]; 9.32 upbm affinity estimate (log intensity, higher = more binding, comparable within an allelic series) in [6]; 9.29 upbm affinity estimate (log intensity, higher = more binding, comparable within an allelic series) in [7]; 9.39 upbm affinity estimate (log intensity, higher = more binding, comparable within an allelic series) in assay [8]; 8.17 upbm affinity estimate (log intensity, higher = more binding, comparable within an allelic series) in [9]; 7.22 upbm affinity estimate (log intensity, higher = more binding, comparable within an allelic series) in assay [3]. In addition, the binding signal is 9.38 upbm affinity estimate (log intensity, higher = more binding, comparable within an allelic series) in assay [10]; 9.36 upbm affinity estimate (log intensity, higher = more binding, comparable within an allelic series) in assay [11]; 9.48 upbm affinity estimate (log intensity, higher = more binding, comparable within an allelic series) in assay [12].
As for AATTAGGA, the binding signal is 11.4 upbm affinity estimate (log intensity, higher = more binding, comparable within an allelic series) in assay [1]; 10.3 upbm affinity estimate (log intensity, higher = more binding, comparable within an allelic series) in assay [13]; 9.06 upbm affinity estimate (log intensity, higher = more binding, comparable within an allelic series) in [3]; 10.2 upbm affinity estimate (log intensity, higher = more binding, comparable within an allelic series) in assay [14].
As to GCCTTGCC, the binding signal in assay [1] was 7.17 upbm affinity estimate (log intensity, higher = more binding, comparable within an allelic series); in assay [2], 9.62 upbm affinity estimate (log intensity, higher = more binding, comparable within an allelic series); in assay [3], 7.18 upbm affinity estimate (log intensity, higher = more binding, comparable within an allelic series); in assay [4], 9.57 upbm affinity estimate (log intensity, higher = more binding, comparable within an allelic series); in [5], 9.57 upbm affinity estimate (log intensity, higher = more binding, comparable within an allelic series).
Turning to CGCCGAGC, the binding signal in assay [1] is 7.14 upbm affinity estimate (log intensity, higher = more binding, comparable within an allelic series); in assay [6], 9.36 upbm affinity estimate (log intensity, higher = more binding, comparable within an allelic series); in [7], 9.47 upbm affinity estimate (log intensity, higher = more binding, comparable within an allelic series); in [15], 7.72 upbm affinity estimate (log intensity, higher = more binding, comparable within an allelic series); in [8], 9.48 upbm affinity estimate (log intensity, higher = more binding, comparable within an allelic series); in [3], 7.23 upbm affinity estimate (log intensity, higher = more binding, comparable within an allelic series). In addition, the binding signal in assay [10] is 9.31 upbm affinity estimate (log intensity, higher = more binding, comparable within an allelic series); in [16], 7.76 upbm affinity estimate (log intensity, higher = more binding, comparable within an allelic series); in assay [11], 9.32 upbm affinity estimate (log intensity, higher = more binding, comparable within an allelic series); in [17], 7.81 upbm affinity estimate (log intensity, higher = more binding, comparable within an allelic series); in assay [18] it was 7.74 upbm affinity estimate (log intensity, higher = more binding, comparable within an allelic series); in [12], 9.41 upbm affinity estimate (log intensity, higher = more binding, comparable within an allelic series). For the same sequence, the binding signal in assay [19] was 7.79 upbm affinity estimate (log intensity, higher = more binding, comparable within an allelic series).
As to AGCTCCAG, the binding signal in assay [1] is 7.12 upbm affinity estimate (log intensity, higher = more binding, comparable within an allelic series); in [20], 7.91 upbm affinity estimate (log intensity, higher = more binding, comparable within an allelic series); in assay [21], 8.27 upbm affinity estimate (log intensity, higher = more binding, comparable within an allelic series); in [22] it was 6.26 upbm affinity estimate (log intensity, higher = more binding, comparable within an allelic series); in assay [3] it was 7.22 upbm affinity estimate (log intensity, higher = more binding, comparable within an allelic series); in [23], 6.27 upbm affinity estimate (log intensity, higher = more binding, comparable within an allelic series). In addition, the binding signal in assay [24] was 6.1 upbm affinity estimate (log intensity, higher = more binding, comparable within an allelic series).
Regarding CCACCCGG, the binding signal in assay [1] was 7.19 upbm affinity estimate (log intensity, higher = more binding, comparable within an allelic series); in assay [20], 8.21 upbm affinity estimate (log intensity, higher = more binding, comparable within an allelic series); in assay [21], 8.29 upbm affinity estimate (log intensity, higher = more binding, comparable within an allelic series); in assay [22], 6.62 upbm affinity estimate (log intensity, higher = more binding, comparable within an allelic series); in assay [3], 7.17 upbm affinity estimate (log intensity, higher = more binding, comparable within an allelic series); in assay [23], 6.65 upbm affinity estimate (log intensity, higher = more binding, comparable within an allelic series). The binding signal is 7.3 upbm affinity estimate (log intensity, higher = more binding, comparable within an allelic series) in [25]; 7 upbm affinity estimate (log intensity, higher = more binding, comparable within an allelic series) in [26]; 6.35 upbm affinity estimate (log intensity, higher = more binding, comparable within an allelic series) in assay [24]; 7.13 upbm affinity estimate (log intensity, higher = more binding, comparable within an allelic series) in [27].
For CGCCTCCC, the binding signal was 7 upbm affinity estimate (log intensity, higher = more binding, comparable within an allelic series) in assay [1]; 9.2 upbm affinity estimate (log intensity, higher = more binding, comparable within an allelic series) in assay [6]; 9.23 upbm affinity estimate (log intensity, higher = more binding, comparable within an allelic series) in [7]; 9.17 upbm affinity estimate (log intensity, higher = more binding, comparable within an allelic series) in assay [8]; 6.98 upbm affinity estimate (log intensity, higher = more binding, comparable within an allelic series) in assay [3]; 9.03 upbm affinity estimate (log intensity, higher = more binding, comparable within an allelic series) in [10]. Also, the binding signal is 9.1 upbm affinity estimate (log intensity, higher = more binding, comparable within an allelic series) in [11] and 9.17 upbm affinity estimate (log intensity, higher = more binding, comparable within an allelic series) in assay [12].
As to CCCTCCCG, the binding signal in assay [1] was 6.94 upbm affinity estimate (log intensity, higher = more binding, comparable within an allelic series); in assay [20], 8.02 upbm affinity estimate (log intensity, higher = more binding, comparable within an allelic series); in assay [21], 8.18 upbm affinity estimate (log intensity, higher = more binding, comparable within an allelic series); in assay [3] it was 7.03 upbm affinity estimate (log intensity, higher = more binding, comparable within an allelic series).
